Screening results as filed in PubChem.
D1 agonist: activates the human D1 dopamine receptor. P21728. HEK293 T-REx D1 cells, calcium flux, agonist mode. activation, % at 2 µM. actives 1% (n = 360,000). AID 504660; also: 0% is about no effect
Target sequence (P21728 whole entry, looked up): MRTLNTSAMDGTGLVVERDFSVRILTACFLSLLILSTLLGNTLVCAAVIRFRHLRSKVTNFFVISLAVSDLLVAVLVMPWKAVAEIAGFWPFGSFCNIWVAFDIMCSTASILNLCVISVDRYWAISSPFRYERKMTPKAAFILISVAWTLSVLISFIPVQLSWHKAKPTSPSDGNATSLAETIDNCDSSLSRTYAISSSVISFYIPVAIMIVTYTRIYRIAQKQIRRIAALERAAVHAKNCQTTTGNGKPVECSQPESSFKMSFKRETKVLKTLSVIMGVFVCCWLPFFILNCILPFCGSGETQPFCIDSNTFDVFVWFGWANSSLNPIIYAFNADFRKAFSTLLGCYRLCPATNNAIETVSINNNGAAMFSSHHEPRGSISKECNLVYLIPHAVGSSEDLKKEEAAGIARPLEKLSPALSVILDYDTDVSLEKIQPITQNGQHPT
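Agonism was scored from calcium flux recorded over 180 s (1 read/s) after pintool compound addition, following a 10-cycle baseline. Cells were inducible force-coupled HEK293 TREx D1, plated overnight at 30 C and loaded with no-wash calcium dye.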
TRHR agonist: TRH receptor (human) agonism. TRHR cells, calcium flux fluo-8, FDSS agonist mode. actives 0.18% (n = 360,000). activation, % at 2 µM. AID 493084; also: 0% is about no effect
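Read-out: compound-evoked intracellular calcium rise in TRHR cells, fluo-8 dye, kinetic FDSS fluorescence at 1 s/cycle following a 10-cycle baseline. Cells cultured overnight before dye loading (30 min–1.5 h, RT).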
TRHR PAM: TRH receptor (human) allosteric enhancement; P34981; AID 493056; TRHR cells, fluo-8 calcium fluorescence, EC20 TRH enhancement; actives 0.66% (n = 360,000); enhancement, % at 2 µM; in the data active = enhancement above about 30%; also: 0% is about no effect
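Enhancer read-out: after compound pinning and an initial kinetic agonist-mode read, an EC20 of TRH (10 nM final) was injected and fluo-8 calcium signal (Ex 480/Em 530) followed at 1 s/cycle for 100 cycles in TRHR-expressing cells.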
D1 PAM: human D1 dopamine receptor positive modulation | potentiation, % at 10 µM | P21728 | HEK293 TREx D1 cells, calcium flux, dopamine EC20 potentiation | actives 0.036% (n = 360,000); in the data active = potentiation above about 30%; also: 0% is about no effect
D1 antagonist: blocks dopamine activation of the human D1 receptor | HEK293 TREx D1 cells, calcium flux, dopamine EC80; stronger effect = lower value | activity change, negative = inhibition, % at 10 µM | actives 3.2% (n = 360,000); in the data active = activity change below about -30%; also: % is scaled to controls: 0 for no effect and ±100 for the full control effect
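Using tetracycline-induced force-coupled D1 Hek293 cells and a calcium dye, signals were followed for 180 s after compound, then for 180 s after EC80 dopamine, to detect inhibitors.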
Numbers without * were called inactive; . = no result shown; ! = not active in a repeat. Compounds with a hit are over-represented: about 4.6% of the library has one in this group of screens. Rule as the data show it, unless noted: active = activation above about 30%; inactive = the rest.

SMILES	D1 agonist	TRHR agonist	TRHR PAM	D1 PAM	D1 antagonist
CC1CCN(CCCCOc2ccc(C(C)(C)C)cc2)CC1	41*	2	-3	-7	-4
Oc1ccc(C[C@H]2CNCCN2CCCCC2CCCCC2)cc1	33*	1	6	-2	10
CCOc1ccccc1NC(=O)N1CCN(S(C)(=O)=O)CC1	2	1	-1	-6	-9
CCOC(=O)CNC(=O)c1nn(-c2ccc(OCC)cc2)c(=O)c2ccccc12	2	-1	-5	5	5
O=C(Cn1ncc(N2CCOCC2)c(Br)c1=O)c1ccc(Cl)cc1	1	-2	7	4	1
CCOc1ccccc1NC(=O)Nc1c(C)n(-c2ccccc2)c(=O)n1C	3	1	4	1	7
O=C(CNC(=O)c1ccccc1)NCC(=O)OCC(=O)c1ccc(F)cc1	2	0	5	6	3
COc1ccc(C2=Nc3ccc(Br)cc3C(c3ccccc3)N2CC(=O)NN)cc1 (stereo not given)	-1	2	-2	-1	-9
CC1C(=O)N2CCCc3cc(S(=O)(=O)Nc4ccccc4F)cc1c32 (stereo not given)	5	0	5	-1	6
COc1ccc(-c2nc(CSCC(=O)N3CCN(c4ccc(OC)cc4)CC3)c(C)o2)cc1	4	0	6	-5	-37*
COc1ccc(NC(=O)C(=O)c2cn(CC(=O)N3CCOCC3)c3ccccc23)cc1OC	1	0	-7	0	-3
COCCNS(=O)(=O)c1cc(OC)ccc1OC	0	1	-6	4	.
Cc1ccc(C(=O)CSc2nc3cc(C(=O)NC4CCCC4)ccc3c(=O)n2CC2CCCO2)cc1 (stereo not given)	1	1	-2	4	4
COc1ccc(C(=O)N/C(=C\c2ccc([N+](=O)[O-])cc2)C(=O)NC(CCSC)C(=O)O)cc1 (stereo not given)	111*	22	-8	0	-33*
COc1ccc(/C=C2\SC(=S)N(C(C)C(=O)NC3C=CS(=O)(=O)C3)C2=O)cc1 (stereo not given)	2	0	-5	-10	-27
CC(NC(=O)c1cc2cc(F)ccc2[nH]1)c1ccccc1 (stereo not given)	17	1	25	-16	-55*
Cc1ccc(S(=O)(=O)N2CCN(C(=O)CSc3nnc(C)s3)C2)cc1	2	0	4	8	-24
CCOC(=O)N1CCC(Nc2ncnc3c2cnn3-c2ccc(C)cc2C)CC1	1	0	30	-4	-31*
Cc1cccc(C)c1NC1=NC2(CCCCC2)N=C(N)N1	2	1	-10	1	-3
O=C(NC1CCCC1)c1cc(-c2cccs2)on1	2	0	0	2	-42*
Cc1cc(C)cc(NCc2cc3c(cc2[N+](=O)[O-])OCO3)c1	3	0	-1	-2	-33*
Cc1cc(=O)n2cc(-c3ccccc3)nc2[nH]1	1	0	2	-5	-11
Cc1nn(CC(=O)NCCc2ccco2)c(=O)c2nn(-c3ccccc3)c(C)c12	0	0	1	-6	3
CC(=O)c1cccc(NC(=O)CSCc2ccc(Br)cc2)c1	10	0	-2	-7	-33*
CCN(CC)CCNC(=O)/C(=N\O)c1ccccn1	1	0	2	-1	3
SMILES	D1 agonist	TRHR agonist	TRHR PAM	D1 PAM	D1 antagonist
N#Cc1cc(S(=O)(=O)c2ccc(Cl)cc2)c(N)[nH]c1=O	2	-1	-6	-4	-45*
O=C(O)c1cc2cc(F)ccc2[nH]1	44*!	0	3	0	4
Clc1ccc(Cn2c(-c3cccnc3Cl)nc3ccccc32)c(Cl)c1	3	1	-5	3	14
CC(=O)c1c(C)[nH]c(C(=O)Nc2nc(-c3ccc(Cl)cc3)cs2)c1C	21	0	8	-15	-32*
COc1ccccc1-c1nc(-c2ccc(C)nc2OC)no1	6	-1	4	-2	-32*
COc1ccccc1CN1C2CCCC1CC(NC(=O)/C=C/c1ccccc1)C2 (stereo not given)	0	0	32*	3	-12
CCCC1(c2ccccc2)NC(=O)N(CC(=O)c2[nH]c(C)c(C(=O)OCC)c2C)C1=O (stereo not given)	39*	-1	5	4	42
